# Assay outcomes (PubChem BioAssay)
# Only some compounds are listed: those with a hit (about 19% of all), similar ones and a draw of the others.
# TDP1 cell noCPT = qHTS for Inhibitors of human tyrosyl-DNA phosphodiesterase 1 (TDP1): qHTS in cells in absence of CPT; DT40 Tdp1-/- hTDP1 cells, no CPT, ATP luminescence, 48 h; Potency, µM (top dose mostly 46.2 µM), without a hit: at the highest dose activity change, negative = growth inhibition, most hits filed as inhibitors; 420,000 tested, 15% active; AID 686978, 2013; further: potency means the concentration at half of the fitted maximal effect; on the % scale 0 is the no-effect control and ±100 the full control effect; nearly all actives have a fitted effect of over 55% in size
#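 Camptothecin absent (DMSO only). Human TDP1-complemented DT40 knockout cells, 400 cells/well, 37 °C for minimum 48 hr; ATP measured via CellTiter-Glo, 30 min dark incubation, luminescence.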
# TDP1 inh = qHTS Assay for Inhibitors of Tyrosyl-DNA Phosphodiesterase (TDP1) | Tyrosyl-DNA phosphodiesterase 1 (Homo sapiens), Q9NUW8 | recombinant TDP1, AlphaScreen DNA substrate cleavage | Potency, µM (highest dose often 130 µM), for the others: at the top dose activity change, negative = inhibition, actives largely listed as inhibitors | 350,000 tested, 0.28% active | AID 485290, 2010; further: potency means the concentration at half of the fitted maximal effect; on the % scale 0 is the no-effect control and ±100 the full control effect; nearly all actives have a fitted effect of over 40% in size
# Target sequence (Q9NUW8 whole entry, looked up): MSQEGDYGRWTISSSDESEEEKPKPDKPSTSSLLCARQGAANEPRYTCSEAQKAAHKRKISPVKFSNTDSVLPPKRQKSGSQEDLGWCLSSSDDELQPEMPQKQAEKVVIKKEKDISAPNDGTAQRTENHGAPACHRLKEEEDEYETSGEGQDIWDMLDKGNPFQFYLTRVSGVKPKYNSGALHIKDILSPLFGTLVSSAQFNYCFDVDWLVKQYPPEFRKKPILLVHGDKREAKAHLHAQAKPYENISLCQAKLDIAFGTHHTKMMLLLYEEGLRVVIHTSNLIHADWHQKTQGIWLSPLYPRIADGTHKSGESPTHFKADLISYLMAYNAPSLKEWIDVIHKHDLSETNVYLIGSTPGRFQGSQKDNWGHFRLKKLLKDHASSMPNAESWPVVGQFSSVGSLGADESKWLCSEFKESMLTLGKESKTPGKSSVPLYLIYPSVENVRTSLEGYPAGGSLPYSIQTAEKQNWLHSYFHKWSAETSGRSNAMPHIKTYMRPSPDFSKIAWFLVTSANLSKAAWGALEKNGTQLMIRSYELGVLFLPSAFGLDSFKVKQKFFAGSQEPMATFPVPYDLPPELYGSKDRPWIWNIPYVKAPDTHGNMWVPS
#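 Here, a 5' biotin and 3' phosphotyrosine-FITC DNA oligonucleotide reports Tdp1 activity: intact substrate bridges AlphaScreen beads, while cleavage leaves a 3' phosphate and drops signal. All incubations at room temperature.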
# TGFb SMAD3 inh = qHTS for Inhibitors of TGF-b; AID 588855, 2011; HepG2 CAGA-GFP TGF-b/SMAD3 reporter, GFP fluorescence, 18 h; TGF-beta stimulated, 500 pg/mL final; 410,000 tested, 1.2% active; Potency, µM (series often up to 46.1 µM), inactives show at the highest dose activity, negative = inhibition, hits mostly inhibitors; further: potency means the concentration at half of the fitted maximal effect; on the % scale 0 is the no-effect control and ±100 the full control effect; nearly all actives have a fitted effect of over 65% in size
#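 Smad-responsive CAGA-GFP expression was quantified in HEPG2 cells exposed to compounds and 500 pg/mL final TGF-beta for 18 h at 37 degrees C; unstimulated wells defined full inhibition.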
# IL1B secr inh = qHTS for Inhibitors of Inflammasome Signaling: IL-1-beta AlphaLISA Primary Screen. AID 743279, 2014. 360,000 tested, 4.7% active. activity change, % at 57.5 µM. THP-1 LPS/ATP IL-1B secretion, AlphaLISA, 16 h; active compounds read low; in the data active means activity change below about -50%; inconclusive means mostly about -30% to -49%; further: on the % scale 0 is the no-effect control and ±100 the full control effect
#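 Secreted IL-1B measured by AlphaLISA bead assay after 16 h compound exposure of THP-1 cells; compounds (final up to 57.5 uM) added 1 h before LPS (250 ng/mL) and ATP (1.25 mM) stimulation; lower signal means less secretion.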
# TDP1 cell CPT = qHTS for Inhibitors of human tyrosyl-DNA phosphodiesterase 1 (TDP1): qHTS in cells in presence of CPT. 420,000 tested, 12% active. chicken DT40 Tdp1-/-;hTDP1 cells + 20 nM CPT, ATP luminescence, 48 h. AID 686979, 2013. Potency, µM (doses to about 46.2 µM), without a hit: at the highest dose activity change, negative = growth inhibition, usual class: inhibitors; further: potency means the concentration at half of the fitted maximal effect; on the % scale 0 is the no-effect control and ±100 the full control effect; nearly all actives have a fitted effect of over 55% in size
#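 Chicken DT40 Tdp1-/- cells complemented with human TDP1, 400 cells/well, exposed to compounds plus 20 nM camptothecin for at least 48 h at 37 C; viability read as ATP content by CellTiter-Glo luminescence.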
# HepG2 viability = qHTS for Inhibitors of TGF-b: Cytotox Counterscreen; HepG2 CAGA-GFP viability, ATP luminescence, 18 h; Potency, µM (doses to about 46.1 µM), for inactives: top-dose activity change, negative = cytotoxicity, actives largely listed as cytotoxic; 410,000 tested, 0.76% active; further: potency means the concentration at half of the fitted maximal effect
#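 CellTiter-Glo luminescence gave cytotoxicity after 18 hours at 37 degrees C. The cells were HepG2 CAGA-GFP in 1% FBS DMEM, stimulated with 500 pg/mL TGF-beta after compound addition. %Activity was normalised to no-cell wells (complete cell-killing) and DMSO (no toxicity), and curves were fitted and classified.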
# Starred values were filed as active, the others as inactive; ? = inconclusive; nt = no result shown; [ ] = dose if it differs, or a comment. Unless noted, the call rests on the fitted dose curve; in most records, active means well fitted curve in the direction sought with a large enough effect; inconclusive means small, poorly fitted or top-dose-only effect, or another doubt; inactive means no such curve, though single readings can be large; an effect the other way counts as inactive or inconclusive.
SMILES,TDP1 cell noCPT,TDP1 inh,TGFb SMAD3 inh,IL1B secr inh,TDP1 cell CPT,HepG2 viability
COc1cc(-c2nnc(NC(=O)CCS(=O)(=O)c3ccccc3)o2)cc(OC)c1OC,14.6µM*,0.6%,11.2µM*,-54.7*,16.4µM*,-39.8%
CCOc1ccc(NC(=O)COC(=O)c2ccc3c(c2)C(=O)N(CCc2ccccc2)C3=O)cc1,?,4.7%,-1.0%,14.6,?,-1.8%
COc1ccc(NC(=O)C2(C)CCN2C(=O)c2ccccc2CCc2ccccc2)cc1OC (centres undefined),9.2µM*,nt,16.5%,-1.2,14.6µM*,-0.9%
O=C1[C@H](Cc2ccccc2)NCCCC[C@H](c2ccc(Cl)cc2)N1Cc1ccc(Cl)cc1,18.4µM*,nt,?,?,23.1µM*,-20.4%
COc1cccc(N2CCN(C(=O)c3ccc(CS(=O)c4ccccc4C)o3)CC2)c1 (centres undefined),0.581µM*,5.6%,-15.2%,27.5,0.517µM*,-5.7%
Brc1ccc(C2=Nn3c(nnc3-c3n[nH]c4c3CCC4)SC2)cc1,0.92µM*,11.6%,16.3%,-15.6,0.92µM*,-33.7%
Cc1cccc(C(=O)NNC(=O)c2c(-c3ccccc3Cl)noc2C)c1O,29.1µM*,nt,22.5%,-4.0,?,-2.5%
CCOc1ccc(S(=O)(=O)N(C)CC(=O)NC2CCCC2)cc1,-4.4%,2.0%,11.9%,0.0,-23.4%,-2.2%
CCCS(=O)(=O)c1c(S(=O)(=O)CCC)c2c(N)cccn2c1C(=O)c1ccc(Br)cc1,?,6.6%,-3.6%,-17.1,16.4µM*,-48.2%
CC(C)(C)c1ccc(Nc2nc(C#N)nc(NC3CCCC3)n2)cc1,nt,-1.8%,nt,nt,nt,nt
CC(C)N(C)CCOC(=O)c1ccccc1Br,?,0.0%,-3.5%,-3.9,16.4µM*,-0.9%
N#C/C(=C\c1c(Cl)cccc1Cl)c1nn(-c2ccccc2)c(-n2cccc2)c1C#N,20.6µM*,2.5%,1.9%,-28.6,25.9µM*,-23.4%
COc1ccc(NS(=O)(=O)c2cccc(C(=O)NCC3(N4CCCCC4)CCCCC3)c2)cc1,-26.1%,1.4%,4.8%,-4.6,?,0.0%
COc1ccc(-c2nc(NCCN(C)C)nc3ccsc23)c(C)c1,?,nt,8.3%,-53.2*,?,-42.4%
COc1ccc(-n2cc(-c3ccccc3)c3c(SC(C)C(C)=O)ncnc32)cc1 (centres undefined),-9.2%,2.9%,-6.3%,nt,-10.9%,-21.1%
c1ccc(Nc2nc(NCc3ccco3)nc3nccnc23)cc1,-25.6%,50.1µM*,nt,nt,-2.7%,nt
COc1ccc(/C=C/C(=O)Nc2ccc(Cl)c(Cl)c2)cc1OC,20.6µM*,2.9%[2.28 µM],?,nt,?,-45.6%
COc1ccccc1NC(=O)c1ccc[n+]([O-])c1,22.0%,nt,-16.0%,19.6,-0.2%,2.1%
Cc1ccc(N2CCN(CC(O)COc3cccc(C)c3)CC2)cc1 (centres undefined),?,7.5%,-0.3%,2.6,23.1µM*,-20.3%
COc1cccc(CNc2nc3cc(-c4cccc(C(F)(F)F)c4)sc3c(=O)n2C)c1,-38.5%,nt,-27.9%,37.4,-26.4%,-12.5%
Cc1ccc(NC(=O)COc2ccc3oc4c(c3c2)CCCC4)cc1C,-27.4%,nt,8.6%,nt,-25.6%,1.7%
O=c1cc(CN2CCN(C/C=C/c3ccccc3)CC2)c2cc(O)c(-c3ccccc3)cc2o1,18.4µM*,2.5%,-2.4%,?,18.4µM*,-14.3%
O=C(CSc1nc(-c2ccco2)nc2cc(=O)[nH]n12)Nc1ccc(F)cc1,-10.5%,0.0%,-3.8%,nt,-11.8%,-1.1%
CC(=O)OC1CC(C)N(C(=O)c2ccccc2)c2ccc(C)cc21 (centres undefined),?,2.4%,-11.3%,-3.4,?,-14.0%
COc1ccc(CN2CC(C(=O)NCCCN3CCCCC3)CC2=O)cc1 (centres undefined),21.1%,2.2%,-0.6%,28.8,-1.3%,-0.6%
SMILES,TDP1 cell noCPT,TDP1 inh,TGFb SMAD3 inh,IL1B secr inh,TDP1 cell CPT,HepG2 viability
Cc1ccccc1OCCCn1c(CO)nc2ccccc21,18.4µM*,-2.6%,-15.7%,3.4,?,21.2%
Cc1onc(-c2ccccc2Cl)c1C(=O)NC(=S)Nc1ccccc1C(N)=O,?,2.2%,5.8%,28.4,25.9µM*,-2.7%
CCOC(=O)C1=NN(c2cccc(C)c2)C2(S1)SC(C(C)=O)=C(C)N2c1ccccc1 (centres undefined),22.6%,-6.6%,-0.8%,-17.1,0.8%,-9.4%
CCC/C=C/c1ccc(CN2C(C)C(=O)N(Cc3cn(Cc4ccco4)nn3)CCS2(=O)=O)cc1 (centres undefined),?,nt,22.4µM*,?,?,-33.0%
Cc1ccc(NC(=O)c2nc[nH]c2C(=O)Nc2ccc(C)cc2)cc1,7.31µM*,2.0%,7.9%,-1.9,10.3µM*,1.7%
O=C(Cn1c(NCCCO)nc2ccccc21)c1ccc(Cl)cc1,?,nt,2.7%,-10.6,?,-8.5%
C/C(=N\NC(N)=S)C1C2C3CC4C5CC(C42)C1C53 (centres undefined),10.3µM*,2.5%,?,-19.1,?,-24.5%
CCCSc1ncc(Cl)c(C(=O)N(Cc2ccc(N(C)C)cc2)C2CCS(=O)(=O)C2)n1 (centres undefined),?,9.8%,nt,nt,?,-8.0%
CCOc1ccc2c(c1)-c1c(ssc1=S)C(C)(C)N2C(=O)CSC1=NCCS1,11.6µM*,12.8%,-6.9%,-53.9*,?,5.7%
COc1ccc(CNC(=O)CSc2nc3ccc(C)cc3[nH]2)cc1OC,-9.0%,nt,6.3%,12.8,-8.3%,0.8%
COc1ccc(S(=O)(=O)N2CCOCC2)cc1Br,-8.0%,-4.8%,-0.3%,7.3,13.3%,9.7%
COc1ccccc1C(=O)NCCC(=O)N1CCN(c2ccccc2O)CC1,-20.0%,-4.0%,-3.9%,-10.9,-13.5%,-3.1%
